Shown are actives, neighbours in structure and some others; about 3.2% of the full set was active somewhere.
TR SRC2 fluor cs: counter-screen for TRb-SRC2 inhibitors: fluorescence interference. TRb/SRC2 Texas Red total fluorescence interference. Potency, µM (doses to about 106 µM). 280,000 tested, 0.29% active; active means well fitted curve in either direction with a large enough effect; inconclusive means small, poorly fitted or top-dose-only effect
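Human TRb ligand-binding domain at 0.6 uM with 20 nM Texas Red SRC2 peptide in Tris buffer containing 1 uM T3 and 5% DMSO, incubated with compound 5 h at ambient temperature. Total fluorescence (555/632 nm) calculated as parallel + 2 × perpendicular.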
Tau fibril FP: blocks human tau fibril formation measured by polarization; P10636; K18 P301L tau heparin fibrillization, Alexa594 FP, 6 h; Potency, µM (titrated, usually from 57.7 µM), hits mostly inhibitors; 280,000 tested, 0.39% active; further: nearly all actives have a fitted effect of over 55% in size
Target sequence (P10636 561-689 P618L limits assumed): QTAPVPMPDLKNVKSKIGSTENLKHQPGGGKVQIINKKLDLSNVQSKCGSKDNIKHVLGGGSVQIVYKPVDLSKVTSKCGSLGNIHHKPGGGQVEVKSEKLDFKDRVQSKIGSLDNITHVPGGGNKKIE
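Compound effects on tau fibrillization are measured by Alexa 594 fluorescence polarization (ex 555, em 632 nm). K18 P301L tau is used at 15 uM with 0.24 uM labeled tracer, and 20 uM heparin induces aggregation over 6 hr at 37 C.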
GoLoco inh red: RGS12 GoLoco-Gai1 interaction inhibition; P63096; Gai1:RGS12 GoLoco peptide FP, rhodamine, 10 min; Potency, µM (highest dose often 61.6 µM), actives largely listed as inhibitors; 230,000 tested, 0.44% active; AID 880; active means well fitted inhibition curve with a large enough effect, not every such curve was filed as active; inactive means no such curve, though single readings can be large or run the other way; further: nearly all actives have a fitted effect of over 30% in size
Target sequence (P63096 whole entry, looked up): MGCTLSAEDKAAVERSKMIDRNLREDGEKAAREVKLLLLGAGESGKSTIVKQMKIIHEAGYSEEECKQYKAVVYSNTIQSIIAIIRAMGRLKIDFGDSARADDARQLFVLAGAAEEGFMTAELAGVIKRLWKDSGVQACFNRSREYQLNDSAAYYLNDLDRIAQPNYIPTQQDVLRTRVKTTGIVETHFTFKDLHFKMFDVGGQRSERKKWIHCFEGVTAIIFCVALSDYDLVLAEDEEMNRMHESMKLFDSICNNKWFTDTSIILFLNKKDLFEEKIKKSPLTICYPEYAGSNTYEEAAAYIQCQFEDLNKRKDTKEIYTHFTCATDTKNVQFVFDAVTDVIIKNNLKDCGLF
Tau fluor counter: counter-screen for tau fibril formation inhibitors; tau K18 P301L Alexa594 fluorescence, heparin fibrillization; Potency, µM (top dose mostly 57.7 µM); 280,000 tested, 0.93% active; AID 1463; further: nearly all actives have a fitted effect of over 55% in size
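Human tau K18 P301L (15 uM unlabeled, 0.24 uM Alexa 594-labeled) in 100 mM sodium acetate pH 7 with 20 uM heparin, 6 hr at 37 C. ThT 30 uM added, 1 hr ambient; Alexa 594 FP and total fluorescence read at 555/632 nm.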
TRb SRC2 PPI: disrupts binding of human TR beta to SRC2; Potency, µM (doses to about 106 µM), most hits filed as inhibitors; AID 1469; 280,000 tested, 0.065% active; TRbeta-SRC2 peptide binding, fluorescence polarization; receptor liganded with 1 µM T3; further: nearly all actives have a fitted effect of over 50% in size
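A fluorescence polarization screen tested compounds at multiple concentrations against complex formation between 0.6 uM TRb ligand-binding domain and 20 nM Texas Red SRC2 peptide, with 1 uM T3 present; readout after 5 hr.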
Tau ThT inhib: blocks human tau fibril formation measured by thioflavin T; P10636; recombinant tau K18 P301L (four-repeat tau fragment), heparin-induced fibrillization, ThT fluorescence; 270,000 tested, 2.1% active; Potency, µM (top dose mostly 57.4 µM), usual class: inhibitors; further: nearly all actives have a fitted effect of over 55% in size
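Aggregation was driven by heparin (20 uM final) acting on recombinant tau […] bearing P301L in 100 mM sodium acetate pH 7; fibrils were detected with Thioflavin T.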
A number is an active result; [ ] = dose if it differs, or a comment. Unless noted, the call rests on the fitted dose curve; in most records, active means well fitted curve in the direction sought with a large enough effect; inconclusive means small, poorly fitted or top-dose-only effect, or another doubt; inactive means no such curve, though single readings can be large; an effect the other way counts as inactive or inconclusive.

Oc1ccc(N=Nc2cccc(Cl)c2)cc1C=Nc1ccc(N2CCOCC2)cc1 was read as TR SRC2 fluor cs inactive, Tau fibril FP inactive, GoLoco inh red inactive, Tau fluor counter inactive, TRb SRC2 PPI inactive and Tau ThT inhib inconclusive.
For Cc1ccc2c(c1)-c1ccccc1S(=O)(=O)N2 the results were TR SRC2 fluor cs inactive, Tau fibril FP inactive, GoLoco inh red inactive, Tau fluor counter inactive, TRb SRC2 PPI inactive and Tau ThT inhib inactive.
C=CCn1c(C(CC)CC)nc2ccccc21 was read as TR SRC2 fluor cs inactive, Tau fibril FP inactive, GoLoco inh red inactive, Tau fluor counter inactive, TRb SRC2 PPI inactive and Tau ThT inhib inactive.
O=C(O)COc1ccccc1/C=N/Nc1ccc(S(=O)(=O)Nc2ccc(Cl)cc2)cc1[N+](=O)[O-] was read as TR SRC2 fluor cs inactive, Tau fibril FP inconclusive, GoLoco inh red inactive, Tau fluor counter inconclusive, TRb SRC2 PPI inactive and Tau ThT inhib 14µM.
Screening C=CCOc1ccccc1CNc1cccc(F)c1 returned TR SRC2 fluor cs inactive, Tau fibril FP inactive, GoLoco inh red inactive, Tau fluor counter inconclusive, TRb SRC2 PPI inactive and Tau ThT inhib inconclusive.
COc1cc(/C=N/N2C(C)CCCC2C)cc(Br)c1O (stereo not drawn) was read as TR SRC2 fluor cs inactive, Tau fibril FP inactive, GoLoco inh red inactive, Tau fluor counter inactive, TRb SRC2 PPI inactive and Tau ThT inhib inactive.
For O=C(CSc1ccc(-c2ccccn2)nn1)N1CCCCC1 the results were TR SRC2 fluor cs inactive, Tau fibril FP inactive, GoLoco inh red inactive, Tau fluor counter inactive, TRb SRC2 PPI inactive and Tau ThT inhib inactive.
For C=CCn1c(SCC(=O)NC2CCCC2)nc2scc(-c3ccco3)c2c1=O the results were TR SRC2 fluor cs inactive, Tau fibril FP inconclusive, GoLoco inh red inactive, Tau fluor counter inactive, TRb SRC2 PPI inactive and Tau ThT inhib 28µM.
Cc1c(Cc2ccccc2)sc(/N=C/c2c(O)ccc3ccccc23)c1C(N)=O was read as TR SRC2 fluor cs inactive, Tau fibril FP inconclusive, GoLoco inh red inactive, Tau fluor counter 31.6µM[quencher], TRb SRC2 PPI inactive and Tau ThT inhib 28.2µM.
For O=C(O)CN1C(=O)/C(=C/c2ccc(SCc3ccccc3)o2)SC1=S the results were TR SRC2 fluor cs inactive, Tau fibril FP inactive, GoLoco inh red inactive, Tau fluor counter inactive, TRb SRC2 PPI inactive and Tau ThT inhib 12.6µM.
Screening CCOC(=O)c1c(NC(=O)CSc2c[nH]c3ccccc23)sc2c1CCCC2 returned TR SRC2 fluor cs inactive, Tau fibril FP inactive, GoLoco inh red inactive, Tau fluor counter inactive, TRb SRC2 PPI inactive and Tau ThT inhib inactive.
For COc1ccc(C(=O)c2sc3nc(-c4ccccc4)ccc3c2N)cc1 the results were TR SRC2 fluor cs inactive, Tau fibril FP inactive, GoLoco inh red inactive, Tau fluor counter 10µM[quencher], TRb SRC2 PPI inactive and Tau ThT inhib inconclusive.
O=C(CCc1cn(Cc2ccccc2Cl)c2ccccc12)NC1CCCCC1 was read as TR SRC2 fluor cs inactive, Tau fibril FP inactive, Tau fluor counter inactive, TRb SRC2 PPI inactive and Tau ThT inhib inactive.
Screening COc1ccc(/C=N/Nc2snc(SC)c2C#N)cc1OC returned TR SRC2 fluor cs inactive, Tau fibril FP inconclusive, GoLoco inh red inactive, Tau fluor counter 11µM[quencher], TRb SRC2 PPI inactive and Tau ThT inhib 14µM.
For CN(CCO)c1cc(Sc2nc3ccccc3s2)c2nonc2c1[N+](=O)[O-] the results were TR SRC2 fluor cs inactive, Tau fibril FP inactive, GoLoco inh red inactive, Tau fluor counter inconclusive, TRb SRC2 PPI inactive and Tau ThT inhib 28µM.
For Oc1ccc2ccccc2c1C=Nc1ccc(N2CCOCC2)cc1 the results were TR SRC2 fluor cs inactive, Tau fibril FP inactive, GoLoco inh red inactive, Tau fluor counter inconclusive, TRb SRC2 PPI inactive and Tau ThT inhib 5.01µM.
`N/C(=N\O)c1cn([C@@H]2O[C@@H](CO)[C@H](O)[C@@H]2O)c2ncnc(NO)c12` gave GoLoco inh red inactive[14.2 µM].
`CC(=O)Nc1cccc(C(=O)/C=C/c2ccco2)c1` gave TR SRC2 fluor cs inactive, Tau fibril FP inconclusive, GoLoco inh red inactive, Tau fluor counter inconclusive, TRb SRC2 PPI inactive and Tau ThT inhib 25.1µM.
CC(COCC(C)OC(=O)c1ccccc1)OC(=O)c1ccccc1 (stereo not drawn) was read as TR SRC2 fluor cs inactive and TRb SRC2 PPI inactive.
For Cn1c(=O)[nH]c(=O)n(C2CCC(O)CC2)c1=O (stereo not drawn) the results were TR SRC2 fluor cs inactive and TRb SRC2 PPI inactive.
Screening COc1cccc(CSCC(=O)O)c1 returned GoLoco inh red inactive[14.2 µM].
COc1cc(/C=N/N=C2/C(=O)Nc3ccccc32)cc(OC)c1O was read as TR SRC2 fluor cs inactive, Tau fibril FP inconclusive, GoLoco inh red inactive, Tau fluor counter inconclusive, TRb SRC2 PPI inactive and Tau ThT inhib 11µM.
For CN(C)c1ccc2c(O)cc(=O)n(C)c2c1 the results were TR SRC2 fluor cs inactive, Tau fibril FP 22µM, GoLoco inh red inactive, Tau fluor counter inactive, TRb SRC2 PPI inconclusive and Tau ThT inhib 25µM.
Screening COc1ccc(O)c(/C=N/N=C2/C(=O)Nc3ccccc32)c1 returned TR SRC2 fluor cs inactive, Tau fibril FP inactive, GoLoco inh red inactive, Tau fluor counter inactive, TRb SRC2 PPI inactive and Tau ThT inhib inconclusive.

Screening results (PubChem)
